Records with an inconclusive call do not appear. Active and inactive are the calls of the source. Calls come from the whole dose curve; as a rule, active = well fitted inhibition curve with a large enough effect; inconclusive = small, poorly fitted or top-dose-only effect; inactive = flat fitted curve, though single readings scatter.
Experiments:
Test in all cases: qHTS profiling for inhibitors of Plasmodium falciparum proliferation (AID 504749); note: nearly all actives have a fitted effect of over 60% in size
Conditions in all cases: P. falciparum in erythrocytes, SYBR Green DNA, 72 h; series mostly up to 12.8 µM
3D7 = test system: 3D7
How it was run: (§1)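 SYBR Green fluorescence (ex 485 nm, em 535 nm) reports parasite DNA after 72 h compound exposure of infected red cells at 0.3% parasitemia, 2.5% hematocrit; signal normalized to 0.29 uM artemisinin and vehicle wells.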

CP185 = test system: CP185
How it was run: as §1

CP194 = test system: CP194
How it was run: as §1

CP201 = test system: CP201
How it was run: as §1

CP237 = test system: CP237
How it was run: as §1

CP238 = test system: CP238
How it was run: as §1

CP247 = test system: CP247
How it was run: as §1

CP262 = test system: CP262
How it was run: as §1

CP265 = test system: CP265
How it was run: as §1

CP286 = test system: CP286
How it was run: as §1

CP305 = test system: CP305
How it was run: as §1

CP335 = test system: CP335
How it was run: as §1

DIV30 = test system: DIV30
How it was run: as §1

Dd2 = test system: Dd2
How it was run: as §1

ECU = test system: ECU
How it was run: as §1

HB3 = test system: HB3
How it was run: as §1

P94_40 = test system: P94_40
How it was run: as §1

PC26 = test system: PC26
How it was run: as §1

PC49 = test system: PC49
How it was run: as §1

TAB109 = test system: TAB109
How it was run: as §1

Measured: Potency

C[N+](C)(C)CC(O)CC(=O)O (stereo not given)
inactive: 3D7 | CP185 | CP194 | CP201 | CP237 | CP238 | CP247 | CP262 | CP265 | CP286 | CP305 | CP335 | DIV30 | Dd2 | ECU | HB3 | P94_40 | PC26 | PC49 | TAB109

CC(C)N1CCN(c2ccc(OC[C@@H]3CO[C@@](Cn4cncn4)(c4ccc(Cl)cc4Cl)O3)cc2)CC1
inactive: 3D7 | CP185 | CP194 | CP201 | CP237 | CP238 | CP247 | CP262 | CP265 | CP286 | CP305 | CP335 | DIV30 | Dd2 | ECU | HB3 | P94_40 | PC26 | PC49 | TAB109

O=C(Cc1cccs1)NC1C(=O)N2C(C(=O)[O-])=C(C[n+]3ccccc3)CSC12 (stereo not given)
inactive: 3D7 | CP185 | CP194 | CP201 | CP237 | CP238 | CP247 | CP262 | CP265 | CP286 | CP305 | CP335 | DIV30 | Dd2 | ECU | HB3 | P94_40 | PC26 | PC49 | TAB109

— PubChem BioAssay (NCATS)
